Among all 400,000 compounds or so, about 3,700 (0.93%) were called active. Inconclusive results (about 3%) are left out. This is one part of a sample in which actives are shown more often than they occur. The rule behind the calls is not given here.
Each compound was assayed against T1, Vitamin D3 receptor (Homo sapiens) (UniProt P11473) (assay: Inhibitors of the vitamin D receptor (VDR): qHTS. [Related pubchem assays (depositor defined):AID504855]).
T1 sequence (whole entry): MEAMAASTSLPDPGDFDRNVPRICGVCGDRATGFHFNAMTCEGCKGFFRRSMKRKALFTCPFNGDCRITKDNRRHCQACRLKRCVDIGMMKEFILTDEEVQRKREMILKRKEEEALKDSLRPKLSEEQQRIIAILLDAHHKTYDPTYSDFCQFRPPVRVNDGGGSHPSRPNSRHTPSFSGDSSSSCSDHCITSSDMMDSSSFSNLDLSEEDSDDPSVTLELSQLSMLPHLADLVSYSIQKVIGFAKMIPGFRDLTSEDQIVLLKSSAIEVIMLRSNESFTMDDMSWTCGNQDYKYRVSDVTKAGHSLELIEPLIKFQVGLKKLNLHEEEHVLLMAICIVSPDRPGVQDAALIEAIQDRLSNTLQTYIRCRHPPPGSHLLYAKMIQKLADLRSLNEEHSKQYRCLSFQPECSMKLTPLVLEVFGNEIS
Assay type: functional

Potency, active:
COc1ccccc1/C=C/C(=O)c1cccs1 25.1 µM
O=C(/C=C/c1ccc(Cl)cc1)c1cccs1 3.16 µM
CCCc1nnc(NC(=O)C2C(=O)c3cccc4c3N(CC4)C2=O)s1 (stereo not drawn) 79.4 µM
